These results are taken from PubChem BioAssay AID504332 (National Center for Advancing Translational Sciences (NCATS), 2011).

In all, about 350,000 compounds went through this assay and about 31,000 (8.9%) were called active. Roughly 15% stayed inconclusive and do not appear here. For the sample, actives were picked, then their nearest neighbours and some compounds at random. A number with no mark means an inactive call. The call rests on the fitted dose curve; in most records, active means well fitted inhibition curve with a large enough effect; inconclusive means small, poorly fitted or top-dose-only effect; inactive means no such curve, though single readings can be large or run the other way.
On the % scale 0 is the no-effect control and ±100 the full control effect; potency means the concentration at half of the fitted maximal effect.

Chain of Histone-lysine N-methyltransferase EHMT2 (Homo sapiens) (Q96KQ7 913-1193 limits assumed): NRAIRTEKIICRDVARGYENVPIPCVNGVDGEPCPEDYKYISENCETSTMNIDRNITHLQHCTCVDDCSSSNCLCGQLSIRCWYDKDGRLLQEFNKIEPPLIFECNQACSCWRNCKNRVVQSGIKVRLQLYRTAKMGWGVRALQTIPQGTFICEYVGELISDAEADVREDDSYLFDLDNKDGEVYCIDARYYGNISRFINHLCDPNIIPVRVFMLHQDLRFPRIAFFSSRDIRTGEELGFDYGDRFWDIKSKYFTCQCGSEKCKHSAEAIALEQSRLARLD

The test concerns the target Histone-lysine N-methyltransferase EHMT2 (Homo sapiens) (UniProt Q96KQ7). As to the kind of experiment: qHTS Assay for Inhibitors of Histone Lysine Methyltransferase G9a. Further: nearly all actives have a fitted effect of over 75% in size. The conditions noted are these: G9a H3K9 monomethylation, AlphaScreen, 2 h; series mostly up to 59 µM; activity, negative = inhibition: at the top concentration. In short, it runs like this:
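Step 1: enzyme (final 20 nM) with compound, 15 min RT. Step 2: substrate peptide 500 nM and SAM 20 uM, 2 h RT. Step 3: anti-H3K9me1 antibody and AlphaScreen beads, 10 min, then plate read.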
Background: In qHTS, concentration-response curves come from the screen itself.
For the compound `CCC(=O)Nc1nc(C)c(C(=O)Nc2cccc(Cl)c2)s1`, the “activity, negative = inhibition” value was 21.5%.
For the compound `COc1ccc(OCCCC(=O)OC(C)C(=O)Nc2ccccc2[N+](=O)[O-])cc1` (centres undefined), the “activity, negative = inhibition” value was -1.74% [at 2.33 µM].
With `CC(C)Cn1c(N)c(C(=O)COC(=O)C2CCCN2C(=O)c2cccs2)c(=O)n(C)c1=O` (centres undefined), the “activity, negative = inhibition” value is -29%.
Take `CC(=O)NC(CC(=O)Nc1cccc(S(=O)(=O)N2CCCC2)c1)c1ccccc1` (centres undefined): the “activity, negative = inhibition” value is 1.42% [at 102 µM].
`C[C@@H](C(=O)Nc1ccc2ccccc2c1)[C@@H]1C[C@@]1(C)[C@@H](NC(=O)c1cccnc1)c1ccccc1`: the Potency is 50.1 µM (active).
Still for that read-out and setting: for `S=c1[nH]nc(COc2ccccc2)n1-c1ccccc1` the value was 2.51 µM (active).
As to `COc1cccc(CNCc2ccc3c(c2)OCO3)c1`, the Potency was 22.4 µM (active).
On the same count and under the same terms, for `COc1ccc(S(=O)(=O)n2nc(C)c(S(=O)(=O)N3CCOCC3)c2C)cc1` the value was 79.4 µM (active).
Consider `CC1(C)O[C@@H]2[C@H](O1)[C@@H](COS(=O)(=O)O)O[C@H]2n1ccc(=O)[nH]c1=O`, for which the activity, negative = inhibition was 2.02% [at 2.33 µM].
With `Cc1ccc(OCc2n[nH]c(=S)n2-c2ccc(C)cc2)cc1`, the “activity, negative = inhibition” value is 18.9% [at 102 µM].
The same measure, in the same setting: for `N#CCSc1nn(-c2ccc(F)cc2)c(=S)s1` the value was -42.3% [at 102 µM].
The same measure, in the same setting: for `CC(C)C(=O)OCC(=O)Nc1ccc2c(c1)CCC2` the value was -28.4%; for `COc1ccccc1C(CNC(=O)c1ccc(C)c(S(=O)(=O)N2CCCCC2)c1)N(C)C` (centres undefined), 24.7% [at 12.7 µM]; for `COc1cc(OC)c(N2CC(C(=O)Nc3cc(Cl)ccc3N3CCOCC3)CC2=O)cc1Cl` (centres undefined), -8.17%.
Turning to `Cc1c(NC(=S)NCc2ccc(F)cc2)cccc1[N+](=O)[O-]`, the Potency is 39.8 µM (active).
On the same count and under the same terms, for `CCN(c1ccc(NC(=O)COC(=O)CCc2nc3ccccc3n2-c2ccccc2)cc1)C(C)C` the value was 15.8 µM (active).
In the case of `O=C(Nc1cccc(Cl)c1N1CCOCC1)c1cccnc1`, the “activity, negative = inhibition” value is 49.1% [at 102 µM].
`Cc1ccc2oc(C(=O)Nc3ccc(S(=O)(=O)N4CCCCCC4)cc3)cc(=O)c2c1`: the “activity, negative = inhibition” value was 11.5%.
Consider `Cc1cc(/C=C2/SC(=O)N(CC(=O)N3CCCC3)C2=O)ccc1N1CCOCC1`, for which the “activity, negative = inhibition” value is -34.9% [at 102 µM].
`O=C(/C=C(O)/C=C/c1ccc(O)cc1)/C=C/c1ccc(O)cc1`: the “activity, negative = inhibition” value is 1.18% [at 0.501 µM].
As to `O=C(Cn1nc(C(F)(F)F)c2c1CCCC2)Nc1ccc(Cl)cc1`, the “activity, negative = inhibition” value is 2.55%.
On the same count and under the same terms, the same measure for `Fc1ccc(-n2ncc3c(Nc4ccc(Oc5ccccc5)cc4)ncnc32)cc1`: -1.42%.
Take `COc1ccc(-c2nc3ccccc3o2)cc1NC(=O)c1cc([N+](=O)[O-])ccc1N1CCOCC1`: the “activity, negative = inhibition” value was 3.44%.
Still for that read-out and setting: the same measure for `CSc1ccccc1C(=O)OCC(=O)N1CCN(C(C)=O)CC1`: -3.84% [at 12.7 µM].
`O=C(Cc1ccc(Cl)cc1)NC(=S)Nc1ccccc1O`: the “activity, negative = inhibition” value is -13.3% [at 102 µM].
The same measure, in the same setting: for `Cc1cccc(Cn2c(=O)n(CCC(=O)NCCc3ccc(Cl)cc3)c(=O)c3sccc32)c1` the value was -34.7%.
As to `COc1ccc(C2=NS(=O)(=O)N(C)C(C(=O)N(C)Cc3ccccc3)=C2)cc1`, the “activity, negative = inhibition” value is 5.73% [at 12.7 µM].
In the case of `CCOc1ccc(NC(=O)Cn2cc(C(=O)c3ccc(C)cc3)c(=O)c3cc4c(cc32)OCCO4)cc1`, the “activity, negative = inhibition” value is 14.7%.
The same measure, in the same setting: for `O=C(NCCCc1ccccc1)C(=O)c1c[nH]c2ccccc12` the value was 72.9% [at 102 µM]; for `Cc1nc2ccccc2c(=O)n1NC(=O)c1ccc(Cl)c([N+](=O)[O-])c1`, -4.51% [at 2.33 µM].
Still for that read-out and setting: for `COc1ccc2c(CC(=O)Nc3nnc(C4CC4)s3)coc2c1` the value was -40.9%; for `Cc1sc2nc(SCCO)n(-c3ccccc3)c(=O)c2c1C`, -15.9% [at 102 µM].
On the same count and under the same terms, for `Nc1nc(SCCOc2ccccc2)n[nH]1` the value was 1.72% [at 12.7 µM]; for `O=C(Nc1nnc(C2CC2)s1)c1cc(Cl)sc1Cl`, -5.4% [at 102 µM]; for `CC1CC(C)(C)CC2(C1)NC(=O)N(CC(=O)Nc1nccs1)C2=O` (centres undefined), 13.6% [at 0.501 µM].
For the compound `O=[N+]([O-])c1c(NCCO)cc(Sc2nc3ccccc3s2)c2nonc12`, the Potency is 3.55 µM (active).
Regarding `O=C(O)/C=C/C(=O)NNc1ccc([N+](=O)[O-])cc1`, the Potency was 7.94 µM (active).
As to `Cc1ccc(N(Cc2cc3ccccc3[nH]c2=O)C(=O)c2cccs2)cc1`, the “activity, negative = inhibition” value is -5.43%.
As for `CCOC(=O)N/N=C/c1cn(Cc2ccccc2Cl)c2ccccc12`, the “activity, negative = inhibition” value was 2.12%.
The same measure, in the same setting: the same measure for `O=C(C1Cc2ccccc2CN1C(=O)c1ccco1)N1CCN(c2ccccc2)CC1` (centres undefined): -27.1%.
On the same count and under the same terms, the same measure for `O=C1C=C(c2ccnc3cc(Cl)ccc23)C[C@@H](c2ccc3c(c2)OCO3)C1`: -18.7% [at 0.501 µM]; for `CN(C)c1ccc(-c2nnc(-c3cccnc3)o2)cc1`: -31.1% [at 102 µM]; for `Cc1ccccc1N1CC(C(=O)Nc2ccc3c(c2)OCO3)CC1=O` (centres undefined): 9.33% [at 102 µM].
`O=C(Nc1ccc2oc(-c3ccc(O)c(Br)c3)nc2c1)c1cc2ccccc2o1`: the “activity, negative = inhibition” value is 3.9%.
Take `O=C(CSc1oc(-c2ccco2)nc1S(=O)(=O)c1ccccc1)c1ccc(Cl)cc1`: the “activity, negative = inhibition” value was -33.3%.
On the same count and under the same terms, for `CC(CCCc1ccccc1)NC(=O)c1nn(-c2ccc(Cl)cc2)nc1CO` (centres undefined) the value was 0.317%; for `O=C(Nc1ccc(S(=O)(=O)N2CCCCC2)cc1)c1cnccn1`, 0.273% [at 102 µM]; for `CC(=O)Nc1c2c(nn1-c1cccc(C)c1)CSC2`, 7.68%.
On the same count and under the same terms, for `COC(=O)[C@]1(C)N[C@H](c2ccc(-c3ccc(Cl)c(Cl)c3)cc2)[C@@H]2C(=O)N(C)C(=O)[C@@H]21` the value was 12.5% [at 2.33 µM].
